From the supplement of paper PMC8975748
Counter-ions that a name gives are not always drawn.

These compounds were tested on Saccharomyces cerevisiae BY4741 SeMeCo community (assay: z-score of prototroph abundance vs DMSO median; higher = larger share of this subpopulation than in DMSO controls). Settings: 10 µM; 24 h; SM minimal medium; subpopulation (auxotrophy): Prototroph.
Method: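 Fluorescent four-plasmid SeMeCo (self-establishing metabolically cooperating S. cerevisiae BY4741 community; plasmids pH-mRuby2, pL-mWasabi, pU-eCFP, pM-TagRFP657) was grown 24 h in minimal SM medium with each Selleck FDA-approved drug at 10 µM in 384-well plates. Cells were fixed and imaged by high-content confocal microscopy. For each auxotrophic subpopulation (and the prototroph), a z-score gives the deviation from the DMSO vehicle-control population median.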

First: CN(C)[C@@H]1C(=O)C(C(N)=O)=C(O)[C@@]2(O)C(=O)C3=C(O)c4c(O)cccc4[C@@](C)(O)[C@H]3C[C@@H]12 [Tetracycline HCl]
Second: CN(C)[C@@H]1C(=O)C(C(N)=O)=C(O)[C@@]2(O)C(=O)C3=C(O)c4c(O)cccc4[C@@](C)(O)[C@H]3[C@H](O)[C@@H]12 [Oxytetracycline Dihydrate]
The “z-score of prototroph abundance” value of the first is lower: -0.24 for the first, 0.77 for the second.

Going from `CC[N+](C)(CC)CCOC(=O)C(O)(c1ccccc1)c1ccccc1` [Methylbenactyzine Bromide] to `CCN(CC)CCOC(=O)C(O)(c1ccccc1)c1ccccc1` [Benactyzine hydrochloride], the “z-score of prototroph abundance” value falls from 1.09 to -0.56.

Going from `C[N+]1(C)[C@@H]2C[C@@H](OC(=O)[C@H](CO)c3ccccc3)C[C@H]1[C@@H]1O[C@@H]12` [Methscopolamine] to `CN1[C@@H]2CC[C@H]1C[C@@H](OC(=O)C(CO)c1ccccc1)C2` (some centres undefined) [Atropine sulfate monohydrate], the “z-score of prototroph abundance” value rises from -0.68 to 0.64.

Going from `NCCc1c[nH]c2ccc(O)cc12` [Serotonin HCl] to `COc1ccc2[nH]cc(CCN)c2c1` [5-Methoxytryptamine], the “z-score of prototroph abundance” value falls from 0.67 to -0.96.

Compared with `C[N+]12CCC(CC1)C(OC(=O)C(O)(c1ccccc1)c1ccccc1)C2` (centres undefined) [Clidinium Bromide], `CC(C)N(CCC(C(N)=O)(c1ccccc1)c1ccccn1)C(C)C` (centres undefined) [Disopyramide] is lower in “z-score of prototroph abundance” value: 0.13 for the first, -0.35 for the second.

Going from `CN(C)C(=O)Oc1cccc([N+](C)(C)C)c1` [Neostigmine Bromide] to `CC(NC(C)(C)C)C(=O)c1cccc(Cl)c1` (centres undefined) [Amfebutamone (Bupropion) HCl], the “z-score of prototroph abundance” value rises from 0.27 to 0.49.

Going from `CC[C@H]1[C@@H]2C[C@H]3[C@@H]4N(C)c5ccccc5[C@]45C[C@@H]([C@@H]2[C@H]5O)N3[C@@H]1O` [Ajmaline] to `CC[C@H]1CN2CC[C@]3(C(=O)Nc4ccccc43)[C@@H]2C[C@@H]1/C(=C\OC)C(=O)OC` [Rhynchophylline], the “z-score of prototroph abundance” value falls from 0.22 to -0.9.

Compared with `C=C(C)[C@H]1Cc2c(ccc3c2O[C@@H]2COc4cc(OC)c(OC)cc4[C@@H]2C3=O)O1` [Rotenone (Barbasco)], `COc1cc2c(cc1OC)C1CC(=O)C(CC(C)C)CN1CC2` (centres undefined) [Tetrabenazine (Xenazine)] is higher in “z-score of prototroph abundance” value: -0.73 for the first, 0.02 for the second.

Compared with `CC1(C)SC2C(N)C(=O)N2C1C(=O)O` (centres undefined) [6-Aminopenicillanic acid], `CC[C@@H](C(N)=O)N1CCCC1=O` [Levetiracetam] is higher in “z-score of prototroph abundance” value: 0.04 for the first, 0.59 for the second.

Going from `O=[N+]([O-])C(Br)(CO)CO` [Bronopol] to `CCOC(=O)Nc1ccc(NCc2ccc(F)cc2)cc1N` [Retigabine 2HCl], the “z-score of prototroph abundance” value rises from -0.24 to 0.05.

First: CC(=O)O[C@H]1C[C@@H]2CC[C@@H]3[C@H](CC[C@@]4(C)[C@H]3C[C@H]([N+]3(C)CCCCC3)[C@@H]4OC(C)=O)[C@@]2(C)C[C@@H]1[N+]1(C)CCCCC1 [Pancuronium dibromide]
Second: C[C@@H]1O[C@@H](O[C@H]2C[C@@H](O)[C@]3(CO)[C@H]4[C@H](O)C[C@]5(C)[C@@H](C6=CC(=O)OC6)CC[C@]5(O)[C@@H]4CC[C@]3(O)C2)[C@H](O)[C@H](O)[C@H]1O [Ouabain]
The “z-score of prototroph abundance” value of the first is higher: 0.97 for the first, 0.81 for the second.

First: N#Cc1nn(-c2c(Cl)cc(C(F)(F)F)cc2Cl)c(N)c1[S+]([O-])C(F)(F)F (centres undefined) [Fipronil]
Second: Oc1cc(Cl)ccc1Oc1ccc(Cl)cc1Cl [Triclosan]
The “z-score of prototroph abundance” value of the first is lower: 0.88 for the first, 2.53 for the second.

First: CC(C)(O)C(Cl)(Cl)Cl [Chlorobutanol]
Second: CC(C)=CCOc1c2occc2cc2ccc(=O)oc12 [Imperatorin]
The “z-score of prototroph abundance” value of the first is higher: -0.27 for the first, -0.8 for the second.

Going from `C[C@H]1O[C@H](O[C@H]2[C@H](O)[C@@H](O)[C@@H](O)[C@H](O)[C@@H]2O)[C@@H](N)C[C@@H]1NC(=N)C(=O)O` [Kasugamycin hydrochloride] to `C[C@@H]1CC[C@H]2[C@@H](C)C(=O)O[C@@H]3O[C@@]4(C)CC[C@@H]1[C@]32OO4` [Artemisinin], the “z-score of prototroph abundance” value rises from 0.23 to 1.7.

Going from `C=CN1CCCC1=O.II` [Povidone iodine] to `C=CC[C@]1(O)CC[C@H]2[C@@H]3CCC4=CC(=O)CCC4=C3C=C[C@@]21C` [Altrenogest], the “z-score of prototroph abundance” value rises from -1.1 to 0.56.

Compared with `Nc1nc(N)nc(NC2CC2)n1` [Cyromazine], `CN1c2ccccc2C(NCCCCCCC(=O)O)c2ccc(Cl)cc2S1(=O)=O` (centres undefined) [Tianeptine sodium] is higher in “z-score of prototroph abundance” value: -1.21 for the first, 0 for the second.

First: C=CCN1C[C@H](C(=O)N(CCCN(C)C)C(=O)NCC)C[C@@H]2c3cccc4[nH]cc(c34)C[C@H]21 [Cabergoline]
Second: CCCCCCCCCCCCCCCC[n+]1ccccc1 [Cetylpyridinium Chloride]
The “z-score of prototroph abundance” value of the first is higher: -0.35 for the first, -12.7 for the second.
